Screens deposited in PubChem BioAssay by National Center for Advancing Translational Sciences (NCATS).
ATXN viability – cell viability loss in ATXN counter-screen | S2 cells (HEK-293 line with an ATXN2-luciferase reporter) viability, CellTiter-Fluor protease fluorescence, 24 h | 400,000 compounds, 0.49% hits | Potency, µM (doses to about 56.7 µM), hits mostly cytotoxic; note: nearly all actives have a fitted effect of over 40% in size
TGFb SMAD3 inh – inhibitors of TGF-b signaling; HepG2 CAGA-GFP TGF-b/SMAD3 reporter, GFP fluorescence, 18 h; TGF-beta stimulated, 500 pg/mL final; Potency, µM (doses to about 46.1 µM), hits mostly inhibitors; 410,000 compounds, 1.2% hits; note: nearly all actives have a fitted effect of over 65% in size
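Inhibition of TGF-beta-driven CAGA-GFP reporter expression in HEPG2 cells is measured by cellular GFP fluorescence after 18 h stimulation with 500 pg/mL recombinant TGF-beta in 1% FBS medium at 37 degrees C.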
HT1080 IDH1KD tx – HT-1080 IDH1 knockdown cell toxicity (counter line); HT-1080 IDH1 knockdown viability, ATP luminescence, 48 h; Potency, µM (doses to about 46.1 µM), hits mostly cytotoxic; 360,000 compounds, 2% hits; AID 686971
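Viability of IDH1-knockdown HT-1080 fibrosarcoma cells was assessed by CellTiter-Glo after 48 h at 37 °C with titrated compound; concentration-effect curves were classified by fit quality and response size.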
ATXN2 expr inh – inhibitors of ATXN2 expression | AID 1745845 | HEK-293 ATXN2-luciferase reporter, luminescence, 24 h | Potency, µM (top dose mostly 57 µM), usual class: inhibitors | 360,000 compounds, 0.72% hits; note: nearly all actives have a fitted effect of over 55% in size
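qHTS (up to 57 uM final) was run with 24 h compound exposure of reporter cells at 37 °C. Each well was multiplexed: SteadyGlo luminescence measured ATXN2-luciferase expression after a fluorogenic Gly-Phe-AFC viability readout (25 uM final).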
HT1080NT lethal – kills 2HG-producing HT-1080-NT fibrosarcoma cells | HT-1080-NT fibrosarcoma viability, CellTiter-Glo ATP luminescence, 48 h | Potency, µM (top dose mostly 46.1 µM), hits mostly cytotoxic | 360,000 compounds, 1.6% hits | AID 686970;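 note: NT is the 2HG producing partner of a matched IDH1 knockdown line; nearly all actives have a fitted effect of over 55% in size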
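HT-1080-NT fibrosarcoma cells (2HG-overproducing), 750 cells/well in RPMI with 5% FBS, dosed after 2 h and incubated 48 h at 37C. CellTiter-Glo luminescence normalized to DMSO and no-cell wells; concentration-response curves fitted and classed.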
HepG2 tox – HepG2 cytotoxicity, counter-screen for TGF-b inhibitors | 410,000 compounds, 0.76% hits | AID 588856 | Potency, µM (doses to about 46.1 µM), hits mostly cytotoxic | HepG2 CAGA-GFP viability, ATP luminescence, 18 h
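CellTiter-Glo luminescence gave cytotoxicity after 18 hours at 37 degrees C. The cells were HepG2 CAGA-GFP in 1% FBS DMEM, stimulated with 500 pg/mL TGF-beta after compound addition. %Activity was normalised to no-cell wells (complete cell-killing) and DMSO (no toxicity), and curves were fitted and classified.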
Each line names hits and unclear results; the compound was inactive in the other large screens. Most compounds without a hit are left out; they make up all but 3.8% or so of the library. Calls come from the whole dose curve; as a rule, active = well fitted curve in the direction sought with a large enough effect; inconclusive = small, poorly fitted or top-dose-only effect, or another doubt; inactive = no such curve, though single readings can be large; an effect the other way counts as inactive or inconclusive.

COc1cc(=O)n2c(c1C(=O)NC(C)c1ccco1)CCN(Cc1ccnc3ccccc13)CC2 (stereo not given)	none (no result: TGFb SMAD3 inh, HT1080 IDH1KD tx, ATXN2 expr inh, HT1080NT lethal, HepG2 tox)
O=S(=O)(O)c1cc(O)c2c(O)c(N=Nc3cc(Cl)ccc3O)c(S(=O)(=O)O)cc2c1	ATXN viability 8.9µM, HT1080 IDH1KD tx inconclusive, ATXN2 expr inh inconclusive, HT1080NT lethal inconclusive
Cc1ccc(CN2C(=O)c3oc4ccc(C)cc4c(=O)c3C2c2ccc(O)cc2)cc1 (stereo not given)	none (no result: HT1080 IDH1KD tx, HT1080NT lethal)
CCOC(=O)c1c(NC(=O)c2ccc(S(=O)(=O)N(C)C3CCCCC3)cc2)sc2c1CCN(C(C)C)C2	none (no result: ATXN viability, HT1080 IDH1KD tx, HT1080NT lethal)
CCOc1ccc(Nc2cc(C)nc(-n3nc(C)cc3C)n2)cc1	ATXN viability inconclusive, TGFb SMAD3 inh inconclusive, HT1080 IDH1KD tx 0.41µM, HT1080NT lethal inconclusive
O=C(O)c1cccc(NC2=C(Cl)C(=O)c3ccccc3C2=O)c1	ATXN viability 25µM, TGFb SMAD3 inh inconclusive, HT1080 IDH1KD tx 16µM, ATXN2 expr inh inconclusive, HT1080NT lethal inconclusive
COc1ccc(CNc2ncnc3cc(Cl)ccc23)cc1OC	TGFb SMAD3 inh inconclusive
NNC(=O)c1oc2ccccc2c1-n1cccc1	TGFb SMAD3 inh inconclusive, HT1080 IDH1KD tx 4.1µM, HT1080NT lethal 4.6µM (no result: ATXN viability)
CCN(CC)CCN(C(=O)c1ccco1)c1nc2c(C)c(C)ccc2s1	TGFb SMAD3 inh inconclusive (no result: HT1080 IDH1KD tx, HT1080NT lethal)
CNc1cc(C)nc(-n2nc(C)cc2C)n1	ATXN viability inconclusive
Cc1ccc(NC2=C(NC(=O)c3ccccc3)C(=O)c3ccccc3C2=O)cc1Cl	ATXN viability inconclusive, TGFb SMAD3 inh 11µM, HepG2 tox 16µM
Cc1ccc(S(=O)(=O)N2CCN(c3nc(-c4ncccn4)nc4ccccc34)CC2)cc1	none (no result: ATXN viability, TGFb SMAD3 inh, ATXN2 expr inh, HepG2 tox)
CCCCCCN1C[C@H](O)[C@@H](n2cc(-c3ccc(F)cc3)nn2)C[C@@H]1c1ccccc1	ATXN viability 18µM, TGFb SMAD3 inh inconclusive, HT1080 IDH1KD tx inconclusive, HT1080NT lethal inconclusive
CC1CCCN(C(=O)c2ccc3c(=O)n4nc(Nc5ccccc5)sc4nc3c2)C1 (stereo not given)	none (no result: ATXN2 expr inh)
Cc1cccc(C)c1N=Nc1c(C)cc(O)cc1C	ATXN viability inconclusive, TGFb SMAD3 inh inconclusive, HT1080 IDH1KD tx 21µM, HT1080NT lethal inconclusive
Cc1ccc([C@H]2C[C@H](O)[C@@H](n3cc(-c4ccc(F)cc4)nn3)CN2Cc2cccs2)cc1	ATXN viability inconclusive, HT1080 IDH1KD tx inconclusive, ATXN2 expr inh inconclusive, HT1080NT lethal inconclusive
CCCCCCN1C[C@H](n2cc(-c3ccc(F)cc3)nn2)[C@@H](O)C[C@@H]1c1ccccc1	TGFb SMAD3 inh inconclusive
O=C(NNC(=O)c1oc2ccccc2c1-n1cccc1)c1ccco1	ATXN viability inconclusive
Cc1[nH]n(-c2ccccc2)c(=O)c1C(c1cc(Cl)ccc1O)c1c(C)[nH]n(-c2ccccc2)c1=O	TGFb SMAD3 inh 7.9µM (no result: ATXN viability, HT1080 IDH1KD tx, ATXN2 expr inh, HT1080NT lethal)
COc1cccc(OC)c1CN1CCC2(CCC(CNC(=O)c3ccn(C)n3)O2)CC1 (stereo not given)	none (no result: TGFb SMAD3 inh, HT1080 IDH1KD tx, ATXN2 expr inh, HT1080NT lethal, HepG2 tox)
OCCNCc1ccc(-c2ccccc2)cc1	ATXN2 expr inh inconclusive
COc1cc(OC)c(NC(=O)N2CCc3cc(S(=O)(=O)N4CCC(C)CC4)ccc32)cc1Cl	none (no result: ATXN viability, TGFb SMAD3 inh, HT1080 IDH1KD tx, ATXN2 expr inh, HT1080NT lethal)
Oc1c(C(c2ccc(Cl)cc2Cl)N2CCN(Cc3ccccc3)CC2)sc2nc(-c3ccco3)nn12 (stereo not given)	ATXN viability inconclusive, TGFb SMAD3 inh inconclusive, HepG2 tox 16µM (no result: HT1080 IDH1KD tx, HT1080NT lethal)
O=C(O)c1ccc(NC2=C(Cl)C(=O)c3ccccc3C2=O)cc1	ATXN viability 10µM, TGFb SMAD3 inh inconclusive, ATXN2 expr inh 4.5µM
COCc1nnc(NC(=O)c2ccc(S(=O)(=O)N3CCCc4ccccc43)cc2)o1	HT1080 IDH1KD tx 21µM, HT1080NT lethal 15µM
C[C@@H](NCc1cc2ccccc2[nH]1)c1cccc2ccccc12	none (no result: ATXN viability, TGFb SMAD3 inh, HT1080 IDH1KD tx, HT1080NT lethal, HepG2 tox)
C[n+]1c(-c2ccccc2)cc2c(=Cc3ccccc3)c3ccccc3n21	TGFb SMAD3 inh 18µM, HT1080 IDH1KD tx 16µM, ATXN2 expr inh 9.5µM, HT1080NT lethal inconclusive (no result: ATXN viability)
CCn1nc(C)cc1C(=O)Sc1cccc(Cl)c1	TGFb SMAD3 inh inconclusive, HT1080 IDH1KD tx inconclusive, HT1080NT lethal 18µM
